# From PubChem BioAssay AID1626 (SRMLSC, 2009)
# Hit rate of the full screen: of about 220,000 compounds, about 2,000 (0.91%) were called active. Roughly 2% stayed inconclusive and do not appear here. The list is a sample of the results. Entries with a potency or affinity are not part of this list. Unmarked numbers belong to inactive results. Rule as the data show it: inconclusive = inhibition above about 80% without an active follow-up result; inactive = below that; test concentration not stated here.
# Assay: M. tuberculosis H37Rv growth inhibitors, H37Rv strain (AID 1626);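 also: bacteria incubated seven days before Alamar blue readout; 0% = bacteria only wells and 100% = bacteria with antibiotic wells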
# Conditions: stronger effect = higher value, concentration not given here
row,SMILES,inhibition [%]
1,Cc1ccc(OCCC(=O)Nc2ccc(F)c(F)c2)cc1,-1.46
2,Cc1ccc(OCCCC(=O)Nc2ccc(Br)cc2)cc1,-4.3
3,CC(=O)Nc1ccc(NC(=O)CCSCCc2ccccn2)cc1,-0.22
4,COc1ccc(NC(=O)CCOc2ccccc2)cc1,70.1
5,Cc1ccc(NC(=O)CCSCCc2ccccn2)cc1,71.6
6,CCOC(=O)c1ccc(NC(=O)CN(C)S(=O)(=O)c2ccc(OC)cc2)cc1,-10.7
7,O=C(CN1CC(=O)Nc2ccccc21)Nc1ccc(F)c(F)c1,0.62
8,COc1ccc(CCNC(=O)CSc2cccc3cccnc23)cc1OC,3.55
9,CCC(C)NC(=O)c1ccccc1SC (stereo not drawn),9.14
10,CCN(Cc1cc(=O)[nH]c2ccccc12)C(=O)c1ccc(C)cc1,-2.96
11,COc1ccc(C(=O)NC(=S)Nc2ccc(CN3CCCCC3)cc2)cc1Cl,7.56
12,CCOC(=O)c1c(C)oc2ccc(OCC(N)=O)cc12,8.61
13,COC(=O)c1c(C)oc2ccc(NS(=O)(=O)c3cccs3)cc12,2.07
14,Cc1oc2ccc(OC(=O)N(C)C)cc2c1C(=O)OC(C)C,-7.47
15,CCOC(=O)c1c(C)oc2ccc(OS(C)(=O)=O)cc12,0.04
16,Cc1oc2ccc(OS(C)(=O)=O)cc2c1C(=O)OC(C)C,-0.97
17,COC(=O)c1c(C)oc2ccc(OC(=O)N3CCOCC3)cc12,-6.17
18,COC(=O)c1ccc(CSc2nc3c(cnn3-c3ccc(C)cc3)c(=O)[nH]2)o1,-0.23
19,CC1(C)C(=O)Nc2ccccc2N1C(=O)COc1ncnc2ccccc12,4.16
20,O=C(C[n+]1ccc(/C=N/O)cc1)NCc1ccccc1,-12.5
21,COc1cc(CCNc2ccc3nnc(-c4ccccc4)n3n2)cc(OC)c1OC,10.3

row,SMILES,inhibition [%]
1,O/N=C1\CCCCc2ccccc21,-4.26
2,CC12CCC(C(=O)N3CCN(C(c4ccccc4)c4ccccc4)CC3)(OC1=O)C2(C)C (stereo not drawn),1.93
3,COc1ccc(-c2csc(NC(C)c3nc4cc(Cl)c(Cl)cc4n3CCCO)n2)cc1 (stereo not drawn),5.27
4,CC(Nc1nc(-c2ccc(Cl)cc2)cs1)c1nc2cc(Cl)c(N3CCCCC3)cc2n1CCOCCO (stereo not drawn),44.5
5,CC(Nc1nc(-c2ccc(F)cc2)cs1)c1nc2cc(Cl)c(N3CCCCC3)cc2n1CCOCCO (stereo not drawn),19.6
6,CC(Nc1nc(-c2ccc(F)cc2)cs1)c1nc2cc(Cl)c(N3CCCCC3)cc2n1CCCO (stereo not drawn),78
7,Cc1ccc(NC(=O)c2cc(NC(=O)C3CC=CCC3C(=O)O)ccc2N2CCOCC2)cc1Cl (stereo not drawn),-6.7
8,CCn1c(NC(C)=O)nc2ccccc21,2.94
9,CCn1c(CNC(=O)c2ccccc2)nc2ccccc21,-6.06
10,CCN(CC)CCn1c(NC(=O)c2ccc(Cl)cc2)nc2ccccc21,57.6
11,CC(=O)Nc1nc2ccccc2n1CCN1CCOCC1,-6.15
12,O=C(Nc1nc2ccccc2n1CCN1CCCC1)c1ccc(Cl)cc1,58.7
13,Cn1c(NC(=O)c2cccc(Cn3cc(Cl)cn3)c2)nc2ccccc21,84.7
14,CC(C)NC(=O)c1cccc(Cn2cc(Cl)cn2)c1,-2.76
15,CN(C)CCn1c(NC(=O)c2ccc(Cl)cc2)nc2ccccc21,65.2
16,Cc1c(C(=O)N/N=C/c2ccc(N3CCOCC3)cc2)nc2ccccn12,3.49
17,CC(c1ccccc1)c1nnc(NC(=O)c2ccc3c(c2)OCO3)s1 (stereo not drawn),6.54
18,O=C(OCCN1C(=O)c2ccccc2C1=O)C1CCN(S(=O)(=O)c2cccs2)CC1,-5.04
19,CCCCNC(=O)N1CCN(C/C=C/c2ccccc2)CC1,5.68
20,O=C(c1ccc(C(F)(F)F)cc1)N1CCCCC1,-0.08
21,Fc1cccc(NC(=S)NCc2cccnc2)c1,21.1

row,SMILES,inhibition [%]
1,O=c1c2cc(-c3ccccc3)sc2nc2n1N=C(c1ccccc1)CS2,10.6
2,CCCCN(CCCC)Cc1cc2ccccc2c2c1COC2,4.07
3,CCn1c(C(C)NC(=O)c2cccs2)nc2ccccc21 (stereo not drawn),2.83
4,CCCn1c(C(C)NC(=O)c2ccccc2)nc2ccccc21 (stereo not drawn),0.32
5,CCCn1c(CNC(=O)c2ccccc2)nc2ccccc21,-0.92
6,CCCn1c(Nc2nc3ccccc3n2C)nc2ccccc21,2.56
7,CCn1c(CCCNC(=O)c2cccs2)nc2ccccc21,-2.25
8,CCCn1c(NC(=S)Nc2ccccc2)nc2ccccc21,7.73
9,CCCn1c(NCCO)nc2ccccc21,-2.95
10,CCCn1c(Nc2ccccc2C)nc2ccccc21,-8.39
11,Cc1onc(-c2ccccc2Cl)c1C(=O)N1C=CC(C(F)(F)Cl)=NCC1,1.09
12,O=C(NCc1ccc(Cl)cc1)c1cc(-c2cccs2)on1,-1.76
13,Cc1cccc(SCC(=O)Nc2ccccc2[N+](=O)[O-])c1,7.5
14,COc1ccc(N=C2S/C(=C\c3ccc(OCC(=O)O)cc3)C(=O)N2CCc2c[nH]c3ccccc23)cc1,-4.37
15,Cc1ccc(C)c(CN2C(=O)COc3ccc(C(=O)c4ccccc4C(=O)O)cc32)c1,15.8
16,CCN(CC)S(=O)(=O)c1cccc(NC(=O)COC(=O)CNC(=O)c2cccc(F)c2)c1,-4.29
17,Cc1ccccc1NS(=O)(=O)c1cc(C(=O)NCc2ccco2)ccc1C,-1.94
18,COc1cc(NC(=O)CSc2nnc(C)s2)cc(OC)c1OC,0.33
19,CCn1c(NC(=O)Nc2ccccc2OC)nc2ccccc21,81.5
20,CCn1cc(Cl)c(C(=O)Nc2nc3ccccc3n2CCN2CCCCC2)n1,3.91
21,Cc1ccc(-c2nc(C(F)(F)F)cc(=O)[nH]2)cc1,-0.92
